The list is not random: actives were taken first. Their share in the collection is about 9.4%.
HPGD block = qHTS Assay for Inhibitors of HPGD (15-Hydroxyprostaglandin Dehydrogenase); 15-hydroxyprostaglandin dehydrogenase [NAD(+)] (Homo sapiens), P15428; purified HPGD, NADH fluorescence kinetic, PGE2 substrate; Potency, µM, hits mostly inhibitors; hit rate 4.3% among 150,000; active = well fitted inhibition curve with a large enough effect, not every such curve was filed as active; inconclusive = small, poorly fitted or top-dose-only effect, or another doubt; inactive = no such curve, though single readings can be large or run the other way
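NADH formation kinetics: reaction with 30 uM PGE2 and 1 mM NAD+ (final), 20 nM enzyme, Tris-HCl pH 8 with Tween 20, after 15 min compound preincubation at room temperature. Fluorescence change, last versus first of five reads.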
IMPase inh = qHTS Assay for Identifying the Cell-Membrane Permeable IMPase Inhibitors | Inositol monophosphatase 1 (Rattus norvegicus), P97697 | CHO-M1 cells, IP1 accumulation, HTRF TR-FRET ratio | inhibition (IP1 accumulation), % at 46.1 µM | 120,000 tested, under 10 active; active = well fitted curve in the direction sought with a large enough effect in the signal ratio, not every such curve was filed as active; inconclusive = small, poorly fitted or top-dose-only effect, or a change in a side signal; inactive = no such curve, though single readings can be large or run the other way; the % refers to the signal ratio;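 note: cells stimulated with carbachol in lithium chloride buffer; higher means more IMPase inhibition seen as more IP1 and lower FRET ratio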
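Cellular IMPase inhibition is scored as a rise in cytosolic IP1, detected by competitive TR-FRET between d2-labelled IP1 and a europium anti-IP1 antibody. M1-expressing CHO cells were stimulated with carbachol for 30 min at 37C, with lithium (50 mM LiCl) present in the buffer.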
ALDH1A1 inh = qHTS Assay for Inhibitors of Aldehyde Dehydrogenase 1 (ALDH1A1); Aldehyde dehydrogenase 1A1 (Homo sapiens), P00352; Purified ALDH1A1, NADH fluorescence, propionaldehyde substrate; Potency, µM (highest dose often 75.3 µM), usual class: inhibitors; hit rate 7.3% among 220,000; active = well fitted inhibition curve with a large enough effect, not every such curve was filed as active; inconclusive = small, poorly fitted or top-dose-only effect, or another doubt; inactive = no such curve, though single readings can be large or run the other way
Target sequence (P00352 whole entry, looked up): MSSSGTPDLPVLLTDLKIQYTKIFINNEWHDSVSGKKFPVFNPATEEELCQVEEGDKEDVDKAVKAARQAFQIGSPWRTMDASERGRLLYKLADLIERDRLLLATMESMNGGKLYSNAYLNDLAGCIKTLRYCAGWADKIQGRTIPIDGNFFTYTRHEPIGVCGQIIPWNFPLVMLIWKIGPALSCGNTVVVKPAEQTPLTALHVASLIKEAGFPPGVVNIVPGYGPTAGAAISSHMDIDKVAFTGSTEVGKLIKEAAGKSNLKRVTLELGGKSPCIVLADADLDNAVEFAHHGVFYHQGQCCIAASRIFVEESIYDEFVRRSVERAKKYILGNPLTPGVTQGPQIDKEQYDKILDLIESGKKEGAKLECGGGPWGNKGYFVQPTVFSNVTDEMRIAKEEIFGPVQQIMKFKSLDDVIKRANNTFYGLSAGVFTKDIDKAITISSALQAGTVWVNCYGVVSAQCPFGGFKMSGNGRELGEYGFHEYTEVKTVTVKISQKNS
HttQ103 aggreg = qHTS Multiplex Assay to Identify Dual Action Probes in a Cell Model of Huntington: Aggregate Formation (GFP); hit rate 1.1% among 220,000; Potency, µM (doses to about 46.1 µM), hits mostly inhibitors; PC12 HttQ103-GFP aggregates, Acumen cytometry, 40 h; AID 1688, 2009; note: nearly all actives have a fitted effect of over 60% in size
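Steps: seed 1500 PC12 HTTQ103-GFP cells/well; add tebufenozide, 100 nM final; add compound titration; add ATPLite reagent; quantify GFP aggregates by laser scanning cytometry.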
IMPase Li cell = qHTS Assay for Identifying the Cell-Membrane Permeable IMPase Inhibitors: Potentiation with Lithium | Potency, µM (top dose mostly 59.4 µM), most hits filed as inhibitors | CHO-M1 cells, IP1 TR-FRET (IP-One), carbachol + lithium | hit rate 0.35% among 210,000;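 note: IP1 builds up when IMPase is blocked and the TR-FRET signal falls; nearly all actives have a fitted effect of over 50% in size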
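Test compounds were applied to CHO-M1 cells previously cultured for 16–30 h at 2000 per well. A small lithium amount accompanied them; after 30 min at 37C, IP1 was quantified by TR-FRET.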
HTT ATP protect = qHTS Multiplex Assay to Identify Dual Action Probes in a Cell Model of Huntington: Cytoprotection (ATP) | PC12 HTT-Q103 induced, cytoprotection, ATP luminescence, 40 h | Potency, µM (titrated, usually from 56.4 µM), usual class: activators | hit rate 0.14% among 230,000; note: nearly all actives have a fitted effect of over 45% in size
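Quantitative HTS on tebufenozide-induced (100 nM) PC12 cells expressing HTTQ103 exon 1–GFP; compounds tested as a concentration series; survival measured via cellular ATP.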
A number is an active result; n = inactive; u = inconclusive; x = no result shown; [ ] = another dose, or the depositor's remark. Unless noted, calls come from the whole dose curve; as a rule, active = well fitted curve in the direction sought with a large enough effect; inconclusive = small, poorly fitted or top-dose-only effect, or another doubt; inactive = no such curve, though single readings can be large; an effect the other way counts as inactive or inconclusive.

SMILES | HPGD block | IMPase inh | ALDH1A1 inh | HttQ103 aggreg | IMPase Li cell | HTT ATP protect
COc1ccc(OC)c(C2C=C(c3ccc(C)c(C)c3)Nc3nnnn32)c1 (stereo not drawn) | n | n | 20µM | n | n | n
Cc1ccc(C(=O)Nc2ccccc2-c2ccccc2)cc1[N+](=O)[O-] | n | u | 18µM | n | n | n
O=C(Nc1ccc2[nH]c(=S)sc2c1)Nc1ccccc1F | x | x | 1µM | n[9.22 µM] | x | n[10 µM]
CC(C)Oc1cccc(C(=O)C2CCCN(Cc3cnn(C(C)C)c3)C2)c1 (stereo not drawn) | x | x | 10µM | n[9.22 µM] | n | n[10 µM]
Cn1c(=O)c(-c2ccc(F)cc2)nc2cnc(N3CCOCC3)nc21 | x | x | u | x | n | n
CCCn1c(SCCc2ccccc2)nc2c1c(=O)[nH]c(=O)n2C | n | n | u | n | n | n[10 µM]
CC(C)Cn1cc(C(=O)NCc2cccs2)c2c3ccccc3n(C)c2c1=O | x | n | 1µM | n | x | n
CC(C)Oc1ccccc1C1CC(=O)Nc2cc3c(cc21)OCCO3 (stereo not drawn) | n | n | n | n | n | n
CCOC(=O)c1c(-c2ccc(OC)cc2)oc2ccc(OCc3ccccc3C)cc12 | x | n | x | x | x | x
CCn1c(SCC(=O)Nc2ccc3c(c2)c2ccccc2n3CC)nnc1-c1cnccn1 | n | n | n | n | n | n
COc1nc2ccccc2c(=O)n1OCC(C)C | n | n | 14.1µM | n | n | n
COc1cc(CNc2ccc3[nH]c(=O)[nH]c3c2)ccc1OCC(=O)NC(C)(C)C | u | u | u | n | n | n[10 µM]
CCN(CC)c1ccc(C2CC(=O)Nc3cc(OC)c(OC)cc32)cc1 (stereo not drawn) | n | n | 12.6µM | n | n | n
Oc1ccc(-c2csc(-c3ccccc3)n2)cc1O | 28.2µM | n | u | n | n | n
Fc1cccc(NC(=S)NNc2c3ccccc3nc3ccccc23)c1 | x | x | 3.2µM | u | n | n
CCc1nnc(NC(=O)C2CCCCC2)s1 | u | n | 25µM | n | n | n
O=C(O)c1ccc2c(c1)N(Cc1ccccc1)C(=O)c1ccccc1S2=O (stereo not drawn) | n | n | n | n | n | n
CCCCN(Cc1ccccc1)C(=O)CCN1C(=O)C2C3C=CC(C3)C2C1=O (stereo not drawn) | x | x | 2.2µM | n | n | n
COC(=O)c1ccc(COc2ccccc2/C=C(\C#N)C(=O)Nc2ccc(C)cc2)cc1 | n | x | n | n | n | n[10 µM]
O=S(=O)(Nc1ccc(Cc2ccncc2)cc1)c1ccc(Br)s1 | n | n | n | u | n | n
COc1ccccc1NC(=O)CNC(=O)c1ccccc1 | n | n | n | n | n | n
Cc1cc(=O)[nH]c(/N=C(\N)Nc2ccc(Cl)cc2)n1 | n | x | n[13.5 µM] | x | n | n[10 µM]
COC(=O)N1CCC2(CC1)CCN(c1ncccn1)CC2 | n | x | n | x | n | u
[O-]/C(=C(\C(=S)NCc1ccccc1)[n+]1ccccc1)c1ccc(Cl)cc1 | x | x | 8.9µM | n | n | n[10 µM]
c1cncc(-c2csc(NCc3ccco3)n2)c1 | 14µM | n | u | n | n | n
COc1ccc(-c2nc(-c3ccccn3)nc(N3CCN(C)CC3)c2C#N)cc1 | x | x | 14.1µM | n | n | n
COc1ccc(N=C2S/C(=C\c3cc(C)n(C)c3C)C(=O)N2CC(C)C)cc1 | n | n | 2.5µM | n | n | n
COc1ccc(-n2c(=O)c(-c3cccs3)nc3cncnc32)cc1 | x | x | u | x | n | n
COc1cccc(NC(=O)CSc2nc3c(oc4ccccc43)c(=O)[nH]2)c1 | 16µM | x | n | n | n | x

Bioassay records (PubChem)
